From PubChem BioAssay (NCATS)
“And” between values parts separate entries of the source, which are not always exact repeats. Equal values may be shown once. Records with an inconclusive call do not appear. The source made the active and inactive calls. Calls come from the whole dose curve; as a rule, active = well fitted curve in the direction sought with a large enough effect; inconclusive = small, poorly fitted or top-dose-only effect, or another doubt; inactive = no such curve, though single readings can be large; an effect the other way counts as inactive or inconclusive.

Key:
HEK293 = test: Cytotoxic Profiling of Annotated Libraries Using Quantitative High-Throughput Screening (AID 1296008); settings: Five cell lines viability, CellTiter-Glo ATP luminescence, 48-72 h; max response: active compounds read low; note: nearly all actives have a fitted effect of over 60% in size; note: potency is the fitted concentration of half-maximal effect
How it was run: (§1)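 Cytotoxicity was measured as CellTiter-Glo ATP luminescence, read after 10 min at room temperature. Compound treatment of the cells lasted 48 or 72 hr at 37 degrees Celsius in a qHTS format.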

HaCat = test: as above; settings: Five cell lines viability, CellTiter-Glo ATP luminescence, 48-72 h; max response: active compounds read low
How it was run: as §1

KB-3-1 = test: as above; settings: Five cell lines viability, CellTiter-Glo ATP luminescence, 48-72 h; max response: active compounds read low
How it was run: as §1

NIH3T3 [1] = test: as above; settings: Five cell lines viability, CellTiter-Glo ATP luminescence, 48-72 h; max response: active compounds read low
How it was run: as §1

MCC-13 = test: qHTS assay to identify novel small-molecules to repurpose for Merkel cell carcinoma treatment (AID 1296009); settings: MCC and control cell lines, CellTiter-Glo viability, 72 h; series mostly up to 46 µM; note: nearly all actives have a fitted effect of over 60% in size; note: potency is the fitted concentration of half-maximal effect
How it was run: (§2)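 Cell viability, measured as CellTiter-Glo luminescence, was normalized between DMSO and no-cell wells. The cells had been exposed to 8- or 11-point compound dilutions for 72 hr at 37 degree celsius.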

MCC-26 = test: as above; settings: MCC and control cell lines, CellTiter-Glo viability, 72 h; series mostly up to 46 µM
How it was run: as §2

MKL-1 = test: as above; settings: MCC and control cell lines, CellTiter-Glo viability, 72 h; series mostly up to 46 µM
How it was run: as §2

MKL-2 = test: as above; settings: MCC and control cell lines, CellTiter-Glo viability, 72 h; series mostly up to 46 µM
How it was run: as §2

UISO = test: as above; settings: MCC and control cell lines, CellTiter-Glo viability, 72 h; series mostly up to 46 µM
How it was run: as §2

WaGa = test: as above; settings: MCC and control cell lines, CellTiter-Glo viability, 72 h; series mostly up to 46 µM
How it was run: as §2

C33A = test: Primary qHTS to identify gynecologic anti-cancer compounds using libraries of approved drugs and bioactive compounds (AID 1345084); settings: Gynecologic cancer cell panel viability, ATPlite luminescence, 48 h; series mostly up to 57.5 µM; note: nearly all actives have a fitted effect of over 55% in size
How it was run: (§3)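 Luminescence from the ATPlite ATP-monitoring reagent indicates viable cell number; lower signal means cytotoxicity. Cells received compound 16 h after seeding and were exposed for 48 h across five concentrations.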

CASKI = test: as above; settings: Gynecologic cancer cell panel viability, ATPlite luminescence, 48 h; series mostly up to 57.5 µM
How it was run: as §3

Es-2 = test: as above; settings: Gynecologic cancer cell panel viability, ATPlite luminescence, 48 h; series mostly up to 57.5 µM
How it was run: as §3

HeLa = test: as above; settings: Gynecologic cancer cell panel viability, ATPlite luminescence, 48 h; series mostly up to 57.5 µM
How it was run: as §3

Hek293T [2] = test: as above; settings: Gynecologic cancer cell panel viability, ATPlite luminescence, 48 h, control line for the selectivity index; series mostly up to 57.5 µM
How it was run: as §3

JEG-3 = test: as above; settings: Gynecologic cancer cell panel viability, ATPlite luminescence, 48 h; series mostly up to 57.5 µM
How it was run: as §3

HEK293T [3] = test: qHTS assay to identify novel small-molecules to repurpose for Merkel cell carcinoma treatment (AID 1296009); settings: MCC and control cell lines, CellTiter-Glo viability, 72 h; at 44.8 µM (top of the series); note: nearly all actives have a fitted effect of over 60% in size; note: potency is the fitted concentration of half-maximal effect
How it was run: as §2

NIH3T3 [4] = test: as above; settings: MCC and control cell lines, CellTiter-Glo viability, 72 h; at 44.8 µM (top of the series) unless noted
How it was run: as §2

CAOV3 = test: Primary qHTS to identify gynecologic anti-cancer compounds using libraries of approved drugs and bioactive compounds (AID 1345084); settings: Gynecologic cancer cell panel viability, ATPlite luminescence, 48 h; series mostly up to 57.5 µM; note: nearly all actives have a fitted effect of over 55% in size
How it was run: as §3
% is set by controls: 0 for no effect and ±100 for the full control effect.

CC(C)C(C)C=CC(C)C1CCC2C3=CC=C4CC(O)CCC4(C)C3CCC21C (stereo unspecified)
inactive: max response (HEK293) 4.56% | max response (HaCat) -0.819% | max response (KB-3-1) 1.29% | max response (NIH3T3 [1]) -6.24% | Potency (MCC-13) | Potency (MCC-26) | Potency (MKL-1) | Potency (MKL-2) | Potency (UISO) | Potency (WaGa)

Nc1ncnc2c1ncn2[C@@H]1O[C@H](CO)C[C@@H]1O
active: Potency (WaGa) 14.8 µM
inactive: max response (HEK293) -3.58% | max response (HaCat) -0.663% | outcome (KB-3-1) | max response (NIH3T3 [1]) -2.75% | Potency (MCC-13) | Potency (MCC-26) | Potency (MKL-1) | Potency (MKL-2) | Potency (UISO)

Cc1c(NC(=O)c2ccc(C(C)(C)C)cc2)cccc1-c1cn(C)c(=O)c(Nc2ccc(C(=O)N3CCOCC3)cc2)n1
active: Potency (HEK293) 11.8 µM
inactive: max response (HaCat) -8.79% | max response (KB-3-1) 3.17% and -18.9% | max response (NIH3T3 [1]) -19.5% and -5.9% | Potency (MCC-13) | Potency (MCC-26) | Potency (MKL-1) | Potency (MKL-2) | Potency (WaGa) | Potency (C33A) | Potency (CASKI) | Potency (Es-2) | Potency (HeLa) | Potency (Hek293T [2]) | Potency (JEG-3)

CC(C)(Cc1ccc2ccccc2c1)NC[C@@H](O)COc1cccc(Cl)c1C#N
inactive: max response (HEK293) -1.92% | max response (HaCat) -22.6% | max response (KB-3-1) 2.48% | max response (NIH3T3 [1]) -24.7% | Potency (MCC-13) | Potency (MCC-26) | Potency (MKL-1) | Potency (UISO)

CCN(CC)CCOc1ccc(C(=C(Cl)c2ccccc2)c2ccccc2)cc1
inactive: outcome (HEK293) | max response (HaCat) -8.22% | outcome (KB-3-1) | max response (NIH3T3 [1]) 2.62% | outcome (HEK293T [3]) | Potency (MCC-13) | Potency (MKL-1) | Potency (MKL-2) | Potency (UISO) | Potency (WaGa)

CC(=O)N[C@@H](CS)C(=O)O
inactive: outcome (HEK293) | max response (HaCat) -16.4% | max response (KB-3-1) 0.129% | outcome (NIH3T3 [1]) | outcome (HEK293T [3]) | Potency (MCC-13) | Potency (MCC-26) | Potency (MKL-1) | Potency (MKL-2) | outcome (NIH3T3 [4]) | Potency (UISO) | Potency (WaGa) | Potency (C33A) | Potency (CASKI) | Potency (Es-2) | Potency (HeLa) | Potency (Hek293T [2]) | Potency (JEG-3)

O=C(O)C(O)Cc1ccc(O)c(O)c1 (stereo unspecified)
inactive: outcome (HEK293) | max response (HaCat) -1.88% | max response (KB-3-1) 5.06% | max response (NIH3T3 [1]) -0.893% | outcome (HEK293T [3]) | Potency (MCC-13) | Potency (MCC-26) | Potency (MKL-1) | Potency (MKL-2) | Potency (UISO) | Potency (WaGa)

COC(=O)C1=CO[C@@H](O)[C@@H]2C(CO)=CC[C@@H]12
inactive: max response (HEK293) 4.92% | max response (HaCat) 3.95% | max response (KB-3-1) -1.15% | outcome (NIH3T3 [1]) | Potency (MCC-13) | Potency (MCC-26) | outcome (NIH3T3 [4])
active: Potency (MKL-2) 9.35 µM

CN[C@@H](C)C(=O)N[C@H]1CN(C(=O)CC(C)C)CC[C@H]2CC[C@@H](C(=O)NC(c3ccccc3)c3ccccc3)N2C1=O
active: Potency (HaCat) 16.6 µM and 23.1 µM
inactive: max response (HEK293) -1.1% | max response (KB-3-1) 2.72% and 0.688% | max response (NIH3T3 [1]) -2.17% and -4.72% | Potency (MCC-13) | Potency (MCC-26) | Potency (MKL-2) | Potency (C33A) | Potency (Es-2) | Potency (Hek293T [2]) | Potency (JEG-3)

O=c1c(O)c(-c2ccc(O)cc2)oc2cc(O)cc(O)c12
inactive: outcome (HEK293) | max response (HaCat) -4.55% | outcome (KB-3-1) | max response (NIH3T3 [1]) -2.9% | outcome (HEK293T [3]) | Potency (MCC-13) | Potency (MCC-26)
active: Potency (WaGa) 3.72 µM

CO[C@H]1C(=O)[C@]2(C)[C@@H](OC)C[C@H]3OC[C@@]3(OC(C)=O)[C@H]2[C@H](OC(=O)c2ccccc2)[C@]2(O)C[C@H](OC(=O)[C@H](O)[C@@H](NC(=O)OC(C)(C)C)c3ccccc3)C(C)=C1C2(C)C
inactive: max response (HEK293) -66.4% | max response (HaCat) -71.6% | max response (NIH3T3 [1]) -69.8% | Potency (MCC-13) | Potency (MCC-26) | Potency (MKL-1) | Potency (MKL-2) | Potency (UISO) | Potency (WaGa)
active: Potency (KB-3-1) 0.0008 µM

O=c1cc(N2CCOCC2)oc2c(-c3cccc4c3sc3ccccc34)cccc12
active: Potency (HEK293) 2.96 µM | Potency (NIH3T3 [1]) 16.6 µM
inactive: max response (HaCat) -6.51% | outcome (KB-3-1) | Potency (MCC-13) | Potency (MCC-26) | Potency (MKL-1) | Potency (MKL-2) | Potency (UISO) | Potency (WaGa)

CC(=O)O[C@]1(C(C)=O)CC[C@H]2[C@@H]3C=C(Cl)C4=CC(=O)[C@@H]5C[C@@H]5[C@]4(C)[C@H]3CC[C@@]21C
inactive: max response (HaCat) 4.62% and -21.2% | max response (KB-3-1) 2.19% and -8.34% | max response (NIH3T3 [1]) -8.51% and -19.2% | Potency (MCC-13) | Potency (MCC-26) | Potency (C33A) | Potency (CAOV3) | Potency (CASKI) | Potency (Es-2) | Potency (Hek293T [2]) | Potency (JEG-3)
active: Potency (HEK293) 13 µM

O=C1NC(=O)C(=Cc2ccc3nccnc3c2)S1
inactive: max response (HEK293) -10.3% | max response (HaCat) -12.7% | max response (KB-3-1) -0.874% | max response (NIH3T3 [1]) -9.21% | Potency (MCC-13) | Potency (MKL-1) | Potency (MKL-2) | Potency (UISO)

Nc1ncnc2ccccc12
inactive: outcome (HEK293) | max response (HaCat) -14.1% | outcome (KB-3-1) | max response (NIH3T3 [1]) -0.365% | outcome (HEK293T [3]) | Potency (MCC-13) | Potency (MKL-1) | Potency (MKL-2) | Potency (UISO) | Potency (WaGa)

CC#CCn1c(N2CCC[C@@H](N)C2)nc2c1c(=O)n(Cc1nc(C)c3ccccc3n1)c(=O)n2C
inactive: max response (HEK293) -21.1% | max response (HaCat) 3.66% | max response (KB-3-1) -0.824% | outcome (NIH3T3 [1]) | Potency (MCC-13) | Potency (MCC-26) | Potency (MKL-1) | Potency (MKL-2) | outcome (NIH3T3 [4]) | Potency (UISO) | Potency (WaGa)

COc1ccc2cccc(CCNC(C)=O)c2c1
inactive: max response (HEK293) 4.38% | max response (HaCat) -1.39% | max response (KB-3-1) 2.52% | max response (NIH3T3 [1]) -3.32% | Potency (MCC-13) | Potency (MCC-26) | Potency (MKL-1) | Potency (MKL-2) | Potency (UISO) | Potency (WaGa) | Potency (C33A) | Potency (CASKI) | Potency (Es-2) | Potency (HeLa) | Potency (Hek293T [2]) | Potency (JEG-3)
